Assay results from PubChem BioAssay (NCATS).
Results filed as inconclusive are left out. Entries that show only a call come without a potency. The source made the active and inactive calls. Calls come from the whole dose curve; as a rule, active = well fitted cell-killing curve with a large enough effect; inconclusive = small, poorly fitted or top-dose-only effect, or effect the other way; inactive = no such curve, though single readings can be large or run the other way.

assay: Quantitative High-Throughput drug screen in 47 multiple myeloma cell lines against the NCATS MIPE library collection: H1112_PLB cell viability assay (AID 1918967; note: nearly all actives have a fitted effect of over 30% in size); conditions: H1112 myeloma cells viability, ATP luminescence, 48 h; series mostly up to 45.8 µM
From the text: PI: Beverly A. Mock Ph.D.
Laboratory of Cancer Biology and Genetics,
Center for Cancer Research, National Cancer Institute,
National Institute of Health, Bethesda, Maryland
Drug resistance and disease progression are common in multiple myeloma (MM) patients, underscoring the need for new therapeutic combinations. […] We hypothesized that effective combinations would reduce MYC expression and enhance p16 activity. […] These preclinical data identify potentially useful drug combinations for evaluation in drug-resistant MM and reveal potential mechanisms of combined drug sensitivity.
Described herein is the primary MIPE qHTS used to cherrypick compounds. Validated compounds were then further tested for potential synergistic activiy.
[1] Peat TJ, Gaikwad SM, Dubois W, Gyabaah-Kessie N, Zhang S, Gorjifard S, Phyo Z, Andres M, Hughitt VK, Simpson RM, Miller MA, Girvin AT, Taylor A, Williams D, D'Antonio N, Zhang Y, Rajagopalan A, Flietner E, Wilson K, Zhang X, Shinn P, Klumpp-Thomas C, McKnight C, Itkin Z, Chen L, Kazandijian D, Zhang J, Michalowski AM, Simmons JK, Keats J, Thomas CJ, Mock BA. Drug combinations identified by high-throughput screening promote cell cycle transition and upregulate Smad pathways in myeloma. Cancer Lett. 2023 Aug 1;568:216284. doi: 10.1016/j.canlet.2023.216284. Epub 2023 Jun 24. PMID: 37356470; PMCID: PMC10408729.
SEQUENCE No. (e.g., 1, 2, 3, etc.); […] (e.g., Cells, Incubation, Reagent, etc.); VALUE and DESCRIPTION.
1; Cells; 5 uL; white, solid bottom 1536-well Greiner assay plate.
2; Compounds; 23 nL; Kalypsis pin tool (Wako USA) equipped with a 1536-well pin head to transfer to the assay plates.
3; Incubation; 48 hours; 37C incubation.
4; Reagent;5uL; CellTiter Glo (Promega).
5; Detector; 425V; Luminescence; Viewlux PerkinElmer.
NOTES (numbers refer to Sequence numbers above)
1. The cell-based screening methods employed in this study were like those previously published. Briefly, the corresponding myeloma cell lines were screened in 1,536-well plates with 500 cells, 5-uL per well for inhibition of cell viability (assessed by measuring ATP levels with CellTiterGlo).
2. NCATS MIPE 4.0 library of approved and investigational drugs were added using the Kalypsis pin tool. Wells treated with DMSO only for 100% viability and media only wells for 0% viability were used as controls.
3. The assay plates were covered and incubated for 48 hours in a 37C, 5% CO2 incubator with controlled humidity.
4. After 48 hours, CellTilter-GloTM luminescent substrate mix (Promega) reagent was added to the assay plate and plates we incubated for 5 min at room temperature.
5. Signal was measured as median relative luminescence units on a ViewLux (PerkinElmer) multiplate reader.
[1] Heske CM, Davis MI, Baumgart JT, Wilson K, Gormally MV, Chen L, Zhang X, Ceribelli M, Duveau DY, Guha R, Ferrer M, Arnaldez FI, Ji J, Tran HL, Zhang Y, Mendoza A, Helman LJ, Thomas CJ. Matrix Screen Identifies Synergistic Combination of PARP Inhibitors and Nicotinamide Phosphoribosyltransferase (NAMPT) Inhibitors in Ewing Sarcoma. Clin Cancer Res. 2017 Dec 1;23(23):7301-7311. doi: 10.1158/1078-0432.CCR-17-1121. Epub 2017 Sep 12. PMID: 28899971; PMCID: PMC6636827.
Potency is the fitted concentration of half-maximal effect.

Question: With C[C@](O)(CS(=O)(=O)c1ccc(F)cc1)C(=O)Nc1ccc(C#N)c(C(F)(F)F)c1 as the compound, how does the Potency read?
Answer: The Potency was 0.662 µM (active).

Question: Which Potency does the source give for CN1C(=O)CCS(=O)(=O)C1c1ccc(Cl)cc1 (stereo unspecified) here?
Answer: Its Potency is 16.6 µM (active).

Question: Which Potency does the source give for CN1C(=O)COc2c(C(=O)NC3CN4CCC3CC4)cc(Cl)cc21 (stereo unspecified) here?
Answer: The Potency was “inactive”.

Question: Which Potency does the source give for O=C(O)CCCc1ccc(N(CCCl)CCCl)cc1 here?
Answer: Its Potency is “inactive”.

Question: Which Potency does the source give for C[C@]12CC[C@@H]3c4ccc(OC(=O)N(CCCl)CCCl)cc4CC[C@H]3[C@@H]1CC[C@@H]2OP(=O)(O)O here?
Answer: The Potency was “inactive”.

Question: For CC(C)c1cccc(C(C)C)c1O, which Potency is on record?
Answer: Its Potency is “inactive”.

Question: With CCC1(c2ccc(N)cc2)CCC(=O)NC1=O (stereo unspecified) as the compound, how does the Potency read?
Answer: The Potency was “inactive”.

Question: With COc1cc(OC)c(OC)cc1C=O as the compound, how does the Potency read?
Answer: The Potency was “inactive”.

Question: For O=P1(N(CCCl)CCCl)NCCCO1 (stereo unspecified), which Potency is on record?
Answer: The Potency was “inactive”.

Question: For CC(C)C[C@H](CN)CC(=O)O, which Potency is on record?
Answer: The Potency was “inactive”.

Question: For C[C@]12CCC(=O)C=C1CC[C@@H]1[C@H]3CC[C@](C)(O)[C@@]3(C)CC[C@@H]12, which Potency is on record?
Answer: Its Potency is “inactive”.
